This passage reports inhibition results from PubChem BioAssay AID1117264 (The Scripps Research Institute Molecular Screening Center, 2014).

Molecules are shown by their SMILES. The campaign covered roughly 89,000 compounds. About 440 (0.49%) were called active. The sample holds actives, similar compounds and a random draw of the others, so the mix is not that of the screen. Values without a mark were called inactive.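 The calls were made as follows: active = inhibition above the mean inhibition across all screened compounds plus 3 SD (cut at about 11% in these data); inactive = the rest.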

The target of the assay is RNA-editing ligase 1, mitochondrial (Trypanosoma brucei brucei) (UniProt P86926). The experiment in a line: TbREL1 RNA ligase inhibitors, primary screen, biochemical, FRET fluorescence (AID 1117264).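 Also: 0% = plate median of test wells and 100% = NSC42067 control.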 The note with it: TbREL1 RNA ligation, at 9.66 µM, stronger effect = higher value.
Chain of RNA-editing ligase 1, mitochondrial (Trypanosoma brucei brucei) (P86926 whole entry, looked up): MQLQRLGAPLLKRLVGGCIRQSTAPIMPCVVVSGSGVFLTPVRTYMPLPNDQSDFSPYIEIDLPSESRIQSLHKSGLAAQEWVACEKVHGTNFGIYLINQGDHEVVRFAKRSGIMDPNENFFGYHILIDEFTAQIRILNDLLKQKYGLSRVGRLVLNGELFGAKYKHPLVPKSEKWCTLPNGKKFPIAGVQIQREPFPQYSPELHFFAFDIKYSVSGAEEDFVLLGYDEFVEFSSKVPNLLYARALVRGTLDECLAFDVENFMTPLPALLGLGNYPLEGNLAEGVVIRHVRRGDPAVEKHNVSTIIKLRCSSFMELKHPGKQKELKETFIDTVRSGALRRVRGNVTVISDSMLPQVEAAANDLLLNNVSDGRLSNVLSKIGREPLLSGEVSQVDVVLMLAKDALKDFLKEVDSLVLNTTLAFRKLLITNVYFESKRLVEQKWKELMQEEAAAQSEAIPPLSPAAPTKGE
For `CC(C)NC(=O)C1(C)CCCCN1Cc1cccc(C(F)(F)F)c1` (stereo not drawn), the inhibition (as a rule, the change of the read-out against control, counted positive when it falls) was -3.05%.

Consider `CC(=O)N(CN1C(=O)C2C3C=CC(C3)C2C1=O)c1cccc(Cl)c1` (stereo not drawn), for which the inhibition was -2.46%.

`CC(C)Cc1nnc(NC(=O)CN2C(=O)NC3(CCCCC3)C2=O)s1`: the inhibition is 4.69%.

On to `Cc1ccc(NS(=O)(=O)c2ccc(C(C)C)cc2)cc1S(=O)(=O)N1CCOCC1`, for which the inhibition is -0.97%.

With `CCC1CCCCN1CCCNC(=O)C1CCC(Cn2c(=O)[nH]c3ccccc3c2=O)CC1` (stereo not drawn), the inhibition is 0.83%.

As for `CCOC(=O)C1CCN(c2c(Nc3cc(C)cc(C)c3)c(=O)c2=O)CC1`, the inhibition was -4.56%.

For the compound `Cc1cc(C)nc(NC(=S)N2CCN(c3ccc(C(F)(F)F)cn3)CC2)c1`, the inhibition is -3.25%.

Turning to `COc1ccc(NC(=O)C(Br)C(C)C)cc1` (stereo not drawn), the inhibition was -2.35%.

As for `C[C@H](NC(=O)c1[nH]cnc1C(=O)Nc1nccs1)c1ccccc1`, the inhibition was 2.49%.

`Nc1nc(Nc2ccccc2)nc(NCCO)c1[N+](=O)[O-]`: the inhibition is 7.49%.

Turning to `Cc1ccc(-n2c(SCC(=O)Nc3cccc4ccccc34)nnc2-c2ccccn2)cc1`, the inhibition was 2.33%.

Take `Cc1ccnc(NC(=O)c2ccco2)n1`: the inhibition is 2%.

Turning to `COCCCn1c(SCC(=O)Nc2oc(C)c3c(C)n[nH]c(=O)c23)nc2sc3c(c2c1=O)CCC3`, the inhibition is -6.64%.

Consider `CCCn1c(CCNc2nc(-c3ccc(OC)cc3)cs2)nc2ccccc21`, for which the inhibition is 1.63%.

Take `O=C(NCc1ccccc1)[C@H]1CCCN1C(=O)[C@H]1CCCN1C(=O)N1CCOCC1`: the inhibition is -0.82%.

Turning to `CCCCCn1c(=O)[nH]c2cc(C(=O)NCCCN3CCCCC3C)ccc2c1=O` (stereo not drawn), the inhibition was 11.5% (active).

For the compound `COc1ccc(S(=O)(=O)N2CCOCC2)cc1NC(=O)CC1CC2CCC1C2` (stereo not drawn), the inhibition was -2.41%.

For the compound `Cc1ccccc1NC(=O)Cn1cc(C(=O)C2CC2)c2ccccc21`, the inhibition was 2.47%.

Turning to `Cc1c(C(=O)OCC(=O)N2CCCC2=O)oc2ccccc12`, the inhibition was -0.28%.

As to `Cc1cc(=O)[nH]c(SCC(=O)Nc2ccc(Cl)cc2C)n1`, the inhibition is 6.53%.

With `CC1CCN(S(=O)(=O)c2ccc3[nH]c(=O)ccc3c2)CC1`, the inhibition was 2.13%.

Regarding `COc1cc(NC(=O)CSC(=S)N2CCCC2)c(OC)cc1Cl`, the inhibition was 6.87%.

With `NC(=O)COC(=O)c1ccc2c(c1)C(=O)N(Cc1ccco1)C2=O`, the inhibition was -0.09%.

For the compound `Cc1ccc2c(c1)nnc1nnc(SCC(=O)O)n12`, the inhibition was 1.61%.

Turning to `O=C(O)c1ccc(S(=O)(=O)N2CCOCC2)o1`, the inhibition is 0.79%.

Regarding `COc1ccccc1-n1cnc2cc(NS(=O)(=O)c3ccccc3)ccc21`, the inhibition is 0.63%.

On to `Nc1c(Cl)cc(-c2csc(N3CCCC3c3nc4cc(Cl)c(Cl)cc4n3CCOCCO)n2)cc1Cl` (stereo not drawn), for which the inhibition is -4.69%.

In the case of `O=C(CSc1ccc([N+](=O)[O-])cn1)Nc1ccc(N2CCOCC2)c(Cl)c1`, the inhibition was 4.47%.

With `COC(=O)C1=C(C)N(Cc2cccc(C(F)(F)F)c2)C(=NCc2ccccc2)NC1c1ccccc1C(F)(F)F` (stereo not drawn), the inhibition was 18.8% (active).

Turning to `CCOC(=O)c1ccc(NC(=S)N2CCCC2)cc1`, the inhibition is -1.43%.

As to `O=C(Nc1cccnc1)c1cccc(S(=O)(=O)N2CCCC2)c1`, the inhibition was 3.63%.

Take `COc1ccc(C2COC(=O)C2=N)c(NC(=O)c2ccccc2)c1` (stereo not drawn): the inhibition was -1.11%.

As to `CCC(C)C(N=C1NS(=O)(=O)c2ccccc21)C(=O)N1CCC(C)CC1` (stereo not drawn), the inhibition is -0.06%.

In the case of `COc1ccc(N(Cc2ccc(N(C)C)cc2)C(=O)c2ccc(S(C)(=O)=O)cc2)cc1`, the inhibition is -9.41%.

Regarding `COc1ccccc1NC(=S)N1CCN(C(c2ccccc2)c2ccccc2)CC1`, the inhibition is -6.34%.

Take `O=C(CSc1nc2ccccc2nc1N1CCCCC1)N1CCN(S(=O)(=O)c2cccc([N+](=O)[O-])c2)CC1`: the inhibition is -1.26%.

As for `Cc1ccc(NC(=O)Cn2cccc2C2=NC(c3ccccc3)CO2)c(C)c1` (stereo not drawn), the inhibition is -0.96%.

On to `CC(C)C[C@H]1CN=C(Nc2ccccc2)N1CC1CCCCC1`, for which the inhibition was 4.52%.

As to `O=C(NCC(c1ccco1)N1CCc2ccccc21)c1cccc(F)c1` (stereo not drawn), the inhibition is -8.09%.

As to `S=C(NCc1ccco1)NCc1ccccc1Cl`, the inhibition was -2.97%.

Turning to `CCOC(=O)[C@H]1[C@H]2COc3ccc(Cl)cc3[C@@H]2N2C(=O)c3cc(C)ccc3NC(=O)[C@@]12C`, the inhibition was -1.49%.

Consider `CC(C)Cn1c(N)c(C(=O)NCc2cccs2)c2nc3ccccc3nc21`, for which the inhibition is 44% (active).

With `CC(C#N)OC(=O)c1cccnc1SCC(=O)Nc1ccc2c(c1)OCO2` (stereo not drawn), the inhibition is -2.63%.

`CC(=O)Nc1ccc(-c2csc(NC=C3C(=O)OC(C)(C)OC3=O)n2)cc1`: the inhibition was 0.47%.

For the compound `COc1ccccc1/C=C/C(=O)OCC(=O)NC1CCCCCC1`, the inhibition is 1.81%.

As to `Nc1ncnc2c1ncn2[C@@H]1O[C@H](C(=O)N[C@@H](CCc2ccccc2)C(=O)NCC(=O)N2CCOCC2)[C@@H](O)[C@H]1O`, the inhibition is -1.68%.

For `COc1ccc(NC(=O)CN(C)C(=O)CNC(=O)C2CCCCC2)cc1`, the inhibition is -1.04%.

On to `COc1cc(NS(=O)(=O)c2ccc(NC(C)=O)cc2)cc(OC)c1`, for which the inhibition was 0.52%.

In the case of `CCCCn1nnnc1C(c1ccccc1)N1CCN(c2ccccc2OC)CC1` (stereo not drawn), the inhibition is 0.09%.

Turning to `COCCN(Cc1ccccc1)C(=O)Cc1ccc(S(=O)(=O)N2CCOCC2)s1`, the inhibition was -2.32%.

As for `CCCN(CCC)C(=S)Nc1cc(C(=O)OC)ccc1C(=O)OC`, the inhibition was -1.86%.

`O=C(NCc1ccccc1)C1CCN(C(=O)Cc2ccccc2)CC1`: the inhibition is 0.8%.

As for `O=C(Cn1nnc(N2CCCCC2)n1)c1ccc(Cl)c(Cl)c1`, the inhibition is 2.76%.

Consider `Cc1cc(NC(=O)C(C)N2C(=O)c3ccccc3S2(=O)=O)no1` (stereo not drawn), for which the inhibition was 3.27%.

In the case of `CC(=O)Nc1ccc(NC(=O)CSC2=NS(=O)(=O)c3ccccc3N2)cc1`, the inhibition was 2.64%.

Turning to `COc1cccc2c1CCC(NC(C)=O)C2=O` (stereo not drawn), the inhibition was 0.33%.

`O=C(CSc1nccn1-c1cccc(F)c1)NC1CCCC1`: the inhibition was -3.03%.

Regarding `C=CCNC(=S)NNC(=O)c1cc(Cl)ccc1OC`, the inhibition was -1.18%.
